The supplement of paper PMC11001985
Unmarked numbers belong to inactive results.

These targets were tested with C#CCNC(=O)CCSSCCC(=O)NCCc1ccc(C=O)c(C=O)c1 (assay: lysine labeling ratio R10:1 (500 µM / 50 µM probe), SILAC-ABPP in living cells; higher = lower intrinsic lysine reactivity toward the probe, active = 2 or less). Conditions: HeLa; probe concentrations 500 vs 50 µM.
In short: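 Living SILAC light and heavy HeLa cells in PBS at room temperature were treated with an alkyne-tagged, disulfide-linked lysine probe at 50 µM or 500 µM, with forward and reverse label swaps. The mixed lysates were clicked to biotin-azide, digested with trypsin, captured on neutravidin, released with DTT, alkylated and run by LC-MS/MS on a TIMS-TOF Pro. R for each lysine is the filtered median high-probe/low-probe MS1 peptide ratio, taken again as the median over forward and reverse replicates. Any value above 20 is set to 20.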

Sequence of UniProt P26006 (P26006 whole entry): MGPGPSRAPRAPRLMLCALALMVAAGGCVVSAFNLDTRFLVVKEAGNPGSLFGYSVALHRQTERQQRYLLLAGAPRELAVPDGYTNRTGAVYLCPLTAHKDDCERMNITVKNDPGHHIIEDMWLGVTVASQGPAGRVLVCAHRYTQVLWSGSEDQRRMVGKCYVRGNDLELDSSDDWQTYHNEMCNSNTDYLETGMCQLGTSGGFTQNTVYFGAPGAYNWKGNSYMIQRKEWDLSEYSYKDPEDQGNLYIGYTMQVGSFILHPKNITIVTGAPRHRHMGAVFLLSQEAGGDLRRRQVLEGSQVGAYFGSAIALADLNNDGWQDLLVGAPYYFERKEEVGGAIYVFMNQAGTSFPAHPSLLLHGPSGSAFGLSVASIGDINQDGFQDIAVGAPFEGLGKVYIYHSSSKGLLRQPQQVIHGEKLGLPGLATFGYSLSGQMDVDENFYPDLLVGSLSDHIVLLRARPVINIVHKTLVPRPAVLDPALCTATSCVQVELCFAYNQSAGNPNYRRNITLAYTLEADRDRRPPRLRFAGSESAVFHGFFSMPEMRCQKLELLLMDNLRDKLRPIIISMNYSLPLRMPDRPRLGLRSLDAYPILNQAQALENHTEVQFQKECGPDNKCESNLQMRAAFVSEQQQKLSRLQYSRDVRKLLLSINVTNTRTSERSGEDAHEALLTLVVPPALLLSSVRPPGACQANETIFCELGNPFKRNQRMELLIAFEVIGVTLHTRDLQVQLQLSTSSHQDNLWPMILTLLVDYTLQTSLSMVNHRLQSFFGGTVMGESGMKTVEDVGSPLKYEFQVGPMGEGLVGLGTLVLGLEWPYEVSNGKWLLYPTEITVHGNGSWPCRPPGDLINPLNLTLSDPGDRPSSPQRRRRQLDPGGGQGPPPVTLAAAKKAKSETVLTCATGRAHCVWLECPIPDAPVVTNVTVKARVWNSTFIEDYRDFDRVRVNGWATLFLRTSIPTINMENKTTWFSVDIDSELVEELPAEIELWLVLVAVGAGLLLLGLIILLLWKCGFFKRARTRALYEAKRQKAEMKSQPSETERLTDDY
Sequence of UniProt Q03167 (Q03167 whole entry): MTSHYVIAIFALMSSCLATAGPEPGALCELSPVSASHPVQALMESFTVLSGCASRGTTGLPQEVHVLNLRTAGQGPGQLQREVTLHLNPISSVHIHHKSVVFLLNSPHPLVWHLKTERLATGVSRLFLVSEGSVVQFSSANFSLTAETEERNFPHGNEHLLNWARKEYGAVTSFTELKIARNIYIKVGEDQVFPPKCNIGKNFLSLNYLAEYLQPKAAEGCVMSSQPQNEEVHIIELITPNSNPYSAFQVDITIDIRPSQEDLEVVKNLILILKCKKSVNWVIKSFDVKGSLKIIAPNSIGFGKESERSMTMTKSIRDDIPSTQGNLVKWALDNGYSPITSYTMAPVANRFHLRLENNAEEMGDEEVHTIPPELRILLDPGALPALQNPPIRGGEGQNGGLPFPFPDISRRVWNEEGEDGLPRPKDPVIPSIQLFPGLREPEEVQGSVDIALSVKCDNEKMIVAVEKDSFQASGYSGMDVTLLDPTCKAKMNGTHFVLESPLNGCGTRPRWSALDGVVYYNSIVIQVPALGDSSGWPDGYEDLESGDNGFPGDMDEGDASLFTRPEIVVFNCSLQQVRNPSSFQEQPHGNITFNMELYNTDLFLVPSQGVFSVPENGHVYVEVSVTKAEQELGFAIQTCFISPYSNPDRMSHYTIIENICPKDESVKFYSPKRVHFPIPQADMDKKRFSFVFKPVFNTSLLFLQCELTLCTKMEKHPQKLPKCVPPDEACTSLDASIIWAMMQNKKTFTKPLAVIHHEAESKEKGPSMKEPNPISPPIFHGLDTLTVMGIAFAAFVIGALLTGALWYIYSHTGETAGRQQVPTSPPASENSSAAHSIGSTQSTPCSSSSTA
Sequence of UniProt Q9Y653 (Q9Y653 whole entry): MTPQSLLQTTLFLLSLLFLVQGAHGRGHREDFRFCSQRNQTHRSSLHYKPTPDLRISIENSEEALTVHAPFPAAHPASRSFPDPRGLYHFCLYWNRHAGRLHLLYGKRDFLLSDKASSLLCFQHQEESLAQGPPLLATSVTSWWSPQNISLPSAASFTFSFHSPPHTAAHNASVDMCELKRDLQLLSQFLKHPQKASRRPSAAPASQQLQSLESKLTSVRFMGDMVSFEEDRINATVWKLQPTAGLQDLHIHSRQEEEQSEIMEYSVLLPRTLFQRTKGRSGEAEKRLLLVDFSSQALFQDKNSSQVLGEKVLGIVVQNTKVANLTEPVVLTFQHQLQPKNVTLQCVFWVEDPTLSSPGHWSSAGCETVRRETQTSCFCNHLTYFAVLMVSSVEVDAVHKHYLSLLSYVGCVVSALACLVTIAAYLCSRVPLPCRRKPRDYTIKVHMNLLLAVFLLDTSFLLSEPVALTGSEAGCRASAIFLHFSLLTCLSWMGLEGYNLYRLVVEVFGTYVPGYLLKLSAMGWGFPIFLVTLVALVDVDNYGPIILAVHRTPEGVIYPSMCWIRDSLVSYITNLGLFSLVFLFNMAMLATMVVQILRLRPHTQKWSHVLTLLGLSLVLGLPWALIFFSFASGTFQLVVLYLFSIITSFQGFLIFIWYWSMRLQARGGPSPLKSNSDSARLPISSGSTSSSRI
Sequence of UniProt P00387 (P00387 whole entry): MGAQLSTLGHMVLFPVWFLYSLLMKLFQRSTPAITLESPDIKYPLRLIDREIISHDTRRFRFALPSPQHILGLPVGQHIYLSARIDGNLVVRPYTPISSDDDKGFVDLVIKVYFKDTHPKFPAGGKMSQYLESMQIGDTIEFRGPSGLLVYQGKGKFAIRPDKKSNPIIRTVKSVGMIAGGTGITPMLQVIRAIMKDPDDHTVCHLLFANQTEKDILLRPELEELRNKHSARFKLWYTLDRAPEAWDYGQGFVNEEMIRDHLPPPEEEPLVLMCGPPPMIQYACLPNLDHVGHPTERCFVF
Sequence of UniProt P20591 (P20591 whole entry): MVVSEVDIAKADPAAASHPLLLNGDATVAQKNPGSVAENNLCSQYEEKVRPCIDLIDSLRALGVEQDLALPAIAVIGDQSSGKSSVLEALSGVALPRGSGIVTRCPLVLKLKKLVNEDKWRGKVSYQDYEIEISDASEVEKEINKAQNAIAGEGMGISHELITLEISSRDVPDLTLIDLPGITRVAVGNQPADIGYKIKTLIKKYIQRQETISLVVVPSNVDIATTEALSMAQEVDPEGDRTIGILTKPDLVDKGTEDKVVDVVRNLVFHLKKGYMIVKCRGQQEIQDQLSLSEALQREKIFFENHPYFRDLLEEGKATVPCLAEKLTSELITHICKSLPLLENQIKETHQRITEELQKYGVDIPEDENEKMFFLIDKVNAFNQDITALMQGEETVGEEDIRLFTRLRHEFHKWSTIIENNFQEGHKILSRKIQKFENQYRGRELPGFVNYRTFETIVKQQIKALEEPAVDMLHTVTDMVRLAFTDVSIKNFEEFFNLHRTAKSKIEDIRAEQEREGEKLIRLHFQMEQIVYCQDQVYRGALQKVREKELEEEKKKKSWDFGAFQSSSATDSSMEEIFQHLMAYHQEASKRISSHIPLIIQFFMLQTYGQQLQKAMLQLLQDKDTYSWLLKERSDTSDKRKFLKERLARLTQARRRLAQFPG
Sequence of UniProt P43121 (P43121 whole entry): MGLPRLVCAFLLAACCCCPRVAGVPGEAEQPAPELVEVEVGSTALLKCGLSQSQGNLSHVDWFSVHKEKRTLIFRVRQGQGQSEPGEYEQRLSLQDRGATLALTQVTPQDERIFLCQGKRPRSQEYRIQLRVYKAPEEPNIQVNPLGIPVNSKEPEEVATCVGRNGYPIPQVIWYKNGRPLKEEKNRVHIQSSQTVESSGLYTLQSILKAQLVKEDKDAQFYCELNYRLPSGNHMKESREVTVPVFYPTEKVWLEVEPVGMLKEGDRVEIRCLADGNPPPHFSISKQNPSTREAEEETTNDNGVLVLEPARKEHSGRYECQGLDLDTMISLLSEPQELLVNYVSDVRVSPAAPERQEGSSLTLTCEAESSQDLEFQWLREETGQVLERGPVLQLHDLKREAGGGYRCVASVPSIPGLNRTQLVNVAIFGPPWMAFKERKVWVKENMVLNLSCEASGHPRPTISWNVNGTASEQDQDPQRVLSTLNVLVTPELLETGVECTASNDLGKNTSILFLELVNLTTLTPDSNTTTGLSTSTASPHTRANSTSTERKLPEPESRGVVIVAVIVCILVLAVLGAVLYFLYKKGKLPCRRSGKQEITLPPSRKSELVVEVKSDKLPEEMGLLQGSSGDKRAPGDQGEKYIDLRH
Sequence of UniProt P05556 (P05556 whole entry): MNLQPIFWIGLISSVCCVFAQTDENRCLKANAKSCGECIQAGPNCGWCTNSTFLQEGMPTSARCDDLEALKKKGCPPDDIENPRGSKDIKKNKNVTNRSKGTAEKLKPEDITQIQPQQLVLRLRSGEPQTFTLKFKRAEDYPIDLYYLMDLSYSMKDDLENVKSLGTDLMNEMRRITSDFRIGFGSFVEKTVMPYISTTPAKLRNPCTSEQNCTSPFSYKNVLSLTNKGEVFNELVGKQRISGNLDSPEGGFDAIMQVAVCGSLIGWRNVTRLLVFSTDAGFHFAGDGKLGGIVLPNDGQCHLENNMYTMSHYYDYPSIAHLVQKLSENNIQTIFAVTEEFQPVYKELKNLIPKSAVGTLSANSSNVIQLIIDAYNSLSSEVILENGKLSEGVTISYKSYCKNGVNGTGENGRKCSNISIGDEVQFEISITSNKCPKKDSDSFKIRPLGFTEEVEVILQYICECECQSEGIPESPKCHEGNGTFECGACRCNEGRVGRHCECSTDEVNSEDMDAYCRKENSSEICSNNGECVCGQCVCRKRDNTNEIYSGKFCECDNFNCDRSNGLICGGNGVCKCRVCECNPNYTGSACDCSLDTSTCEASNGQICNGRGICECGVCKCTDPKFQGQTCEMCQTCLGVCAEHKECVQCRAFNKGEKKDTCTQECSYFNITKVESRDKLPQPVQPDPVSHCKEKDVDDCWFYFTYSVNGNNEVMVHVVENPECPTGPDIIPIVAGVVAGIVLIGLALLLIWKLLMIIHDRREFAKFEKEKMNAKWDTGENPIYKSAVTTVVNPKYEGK

Target | lysine labeling ratio R10:1
CYB5R3 (lysine site: K164) (UniProt P00387) | 1.79 (active)
S100A10 (lysine site: K28) (UniProt P60903) | 5.79
IMPDH2 (lysine site: K134) (UniProt P12268) | 2.5
ITGA3 (lysine site: K620) (UniProt P26006) | 1.8 (active)
IL6ST (lysine site: K335) (UniProt P40189) | 0.692 (active)
ITGAV (lysine site: K499) (UniProt P06756) | 3.64
CFL1 (lysine site: K164) (UniProt P23528) | 4.91
FAT4 (lysine site: K1251) (UniProt Q6V0I7) | 1.62 (active)
ITGB1 (lysine site: K134) (UniProt P05556) | 1.83 (active)
UniProt P62277 (lysine site: K70) | 6.69
KRT18 (lysine site: K247) (UniProt P05783) | 7.86
UniProt O95084 (lysine site: K331) | 4.02
TGFBR3 (lysine site: K667) (UniProt Q03167) | 0.83 (active)
ATP6AP1 (lysine site: K380) (UniProt Q15904) | 1.79 (active)
FAT1 (lysine site: K3783) (UniProt Q14517) | 1.6 (active)
PA2G4 (lysine site: K238) (UniProt Q9UQ80) | 1.53 (active)
ITGA3 (lysine site: K638) (UniProt P26006) | 5.04
TLN1 (lysine site: K1948) (UniProt Q9Y490) | 0.788 (active)
TCP1 (lysine site: K272) (UniProt P17987) | 2.44
FAS (lysine site: K94) (UniProt P25445) | 2.69

Target | lysine labeling ratio R10:1
CLTC (lysine site: K1501) (UniProt Q00610) | 2.77
UniProt Q9Y653 (lysine site: K215) | 4.06
MCAM (lysine site: K182) (UniProt P43121) | 3.4
MYH9 (lysine site: K1845) (UniProt P35579) | 1.57 (active)
CDH13 (lysine site: K161) (UniProt P55290) | 6.29
ROR2 (lysine site: K285) (UniProt Q01974) | 3.36
SERBP1 (lysine site: K122) (UniProt Q8NC51) | 11.8
UniProt P20591 (lysine site: K505) | 2.52
WDR1 (lysine site: K81) (UniProt O75083) | 0.967 (active)
XRCC6 (lysine site: K582) (UniProt P12956) | 1.52 (active)
FLNA (lysine site: K1375) (UniProt P21333) | 2.93
EPHA5 (lysine site: K194) (UniProt P54756) | 2.4
UniProt Q15149 (lysine site: K2078) | 2.58
EDIL3 (lysine site: K157) (UniProt O43854) | 3.03
ANPEP (lysine site: K104) (UniProt P15144) | 1.17 (active)
DYNC1H1 (lysine site: K3621) (UniProt Q14204) | 3.03
UniProt P46781 (lysine site: K139) | 3
NECTIN3 (lysine site: K255) (UniProt Q9NQS3) | 4.2
NUMA1 (lysine site: K925) (UniProt Q14980) | 2.01
STMN1 (lysine site: K128) (UniProt P16949) | 2.8
